Assay outcomes (PubChem)
NTR1 ag: agonists of human neurotensin receptor NTR1 | 330,000 compounds, 0.17% hits | P30989 | activation, % at 20 µM | NTR1-U2OS beta-arrestin-GFP spot imaging, agonist mode;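 active = activation at or above 40% of the spot to cytoplasm intensity ratio, with at least 20 cells analyzed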;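 also: 0% = DMSO without peptide and 100% = 100 nM NTR1 peptide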
Target sequence (P30989 whole entry, looked up): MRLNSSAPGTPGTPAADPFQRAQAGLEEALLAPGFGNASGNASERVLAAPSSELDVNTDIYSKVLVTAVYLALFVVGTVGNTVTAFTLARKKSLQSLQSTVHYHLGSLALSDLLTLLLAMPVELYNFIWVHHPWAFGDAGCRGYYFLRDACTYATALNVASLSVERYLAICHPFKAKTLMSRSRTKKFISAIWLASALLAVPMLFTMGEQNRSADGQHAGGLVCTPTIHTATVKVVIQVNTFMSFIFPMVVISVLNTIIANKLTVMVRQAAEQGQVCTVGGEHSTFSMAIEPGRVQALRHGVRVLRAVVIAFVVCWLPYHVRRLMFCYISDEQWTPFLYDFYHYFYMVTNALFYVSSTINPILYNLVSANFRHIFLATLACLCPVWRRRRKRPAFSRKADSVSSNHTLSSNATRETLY
Jurkat NFkB inh: inhibitors of the PMA/ionomycin-induced NF-kB reporter in Jurkat cells | PMA/ionomycin-induced NF-kB luciferase reporter, luminescence | inhibition, % at 4 µM | 330,000 compounds, 0.53% hits; in the data active = inhibition above about 50%
697 NFkB inh: inhibitors of the PMA/ionomycin-induced NF-kB reporter in 697 B cells; inhibition, % at 4 µM; 330,000 compounds, 0.33% hits; 697 B-cell NF-kB luciferase reporter, 16 h; in the data active = inhibition above about 35%
Bfl-1 A1 inh: inhibitors of the anti-apoptotic protein A1, read as caspase activation. MEF A1-2A-BIM cells, Caspase-Glo 3/7 luminescence, 3 h; percent of clofoctol response, vehicle zero. caspase activation, % (no concentration beside the values). 330,000 compounds, 0.066% hits;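 active = over half of replicate activation scores above 10%, or exactly half above 10 with the replicate mean above 10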
Beta apoptosis: beta cell apoptosis inhibition | INS-1E cytokine-induced death, ATP luminescence, 48 h; percent of positive-control rescue, neutral wells zero | protection from apoptosis, % (concentration not given with the values) | 300,000 compounds, 0.8% hits;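 active = Every replicate reaches about 75%, or at least half do and their mean reaches it too, limit read from the data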;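 also: 0% = cytokine-treated negative control wells and 100% = positive control rescue; higher means more ATP so stronger rescue from cytokine killing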
Mdm2 MdmX PPI: disrupts the human Mdm2-MdmX interaction | O15151+Q00987 | SaOS-2 split-luciferase Mdm2/MdmX complementation, luminescence | inhibition, % at 8 µM | 330,000 compounds, 3% hits | AID 485346;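 active = inhibition of at least 50% at 8 µM in the primary screen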
Jurkat NFkB conf: lowers PMA/ionomycin-induced NF-kB signal in Jurkat cells; shares compounds with Jurkat NFkB inh; Jurkat NF-kB luciferase, 16 h; inhibition, % at 4 µM; 2,700 compounds, 27% hits; AID 435020;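 active = inhibition reaching about 45% at 4 µM in either replicate, limit read from the data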;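 also: plate controls were PMA/ionomycin stimulated DMSO wells for no effect and unstimulated DMSO wells for full effect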
697 NFkB conf: lowers PMA/ionomycin-induced NF-kB signal in 697 B cells; shares compounds with 697 NFkB inh; 697 B-cell NF-kB luciferase, 16 h; inhibition, % at 4 µM; 2,000 compounds, 35% hits; in the data active = inhibition mostly above about 28%, no sharp cut-off; inactive = mostly below about 22%
Numbers without * were called inactive. These entries were drawn from the full list.

How did CCOC(=O)c1c(C)[nH]c(C)c1C(=O)COC(=O)/C=C/c1ccco1 do in these assays?
NTR1 ag: 1; Jurkat NFkB inh: -9; 697 NFkB inh: 3; Bfl-1 A1 inh: 0; Beta apoptosis: -6; Mdm2 MdmX PPI: 12

What do the screens show for `Oc1c(-c2cc(-c3ccco3)[nH]n2)ccc2ccccc12`?
NTR1 ag: 3; Jurkat NFkB inh: -156; 697 NFkB inh: -147; Bfl-1 A1 inh: -6; Beta apoptosis: 8; Mdm2 MdmX PPI: -157; Jurkat NFkB conf: -73

Results for COc1ccc(-n2ncc3c(N4CCC(C)CC4)ncnc32)cc1 ?
NTR1 ag: 3; Jurkat NFkB inh: -198; 697 NFkB inh: -325; Bfl-1 A1 inh: -2; Beta apoptosis: 10; Mdm2 MdmX PPI: 25; Jurkat NFkB conf: -99; 697 NFkB conf: -402

How did O=C(Nc1ncccc1O)c1ccc(S(=O)(=O)Nc2ccccc2)cc1 do in these assays?
NTR1 ag: 0; Jurkat NFkB inh: 12; 697 NFkB inh: -402; Bfl-1 A1 inh: 1; Mdm2 MdmX PPI: 47; 697 NFkB conf: -359

Results for COc1ccc(CCNC(=O)Cn2nnc(-c3ccc(N4CCOCC4)cc3)n2)cc1OC ?
NTR1 ag: 0; Jurkat NFkB inh: -37; 697 NFkB inh: -12; Bfl-1 A1 inh: -2; Beta apoptosis: 0; Mdm2 MdmX PPI: 28

How did COc1cc(C(=O)Nc2ccc3nc4n(c(=O)c3c2)CCCCC4)cc(OC)c1OC do in these assays?
NTR1 ag: 2; Jurkat NFkB inh: -19; 697 NFkB inh: 11; Bfl-1 A1 inh: 0; Beta apoptosis: 9; Mdm2 MdmX PPI: 48

How did CCOc1c(C)cnc2c1c(=O)n(Cc1ccc(Cl)cc1)c(=O)n2C do in these assays?
NTR1 ag: 1; Jurkat NFkB inh: 1; 697 NFkB inh: -20; Bfl-1 A1 inh: 2; Beta apoptosis: -1; Mdm2 MdmX PPI: 2

How did Cc1cc(N2CCN(S(=O)(=O)c3ccc(Cl)c(Cl)c3)CC2)c2ccccc2n1 do in these assays?
NTR1 ag: 17; Jurkat NFkB inh: 8; 697 NFkB inh: -1; Bfl-1 A1 inh: 1; Beta apoptosis: 4; Mdm2 MdmX PPI: 37

Results for N#C/C(=C\C=C\c1ccccc1)C(=O)N1CCCC1 ?
NTR1 ag: 2; Jurkat NFkB inh: 4; 697 NFkB inh: 4; Bfl-1 A1 inh: 2; Beta apoptosis: -5; Mdm2 MdmX PPI: -15

What do the screens show for `CCCCc1ccc(NC(=O)c2cnccn2)cc1`?
NTR1 ag: 0; Jurkat NFkB inh: -156; 697 NFkB inh: -206; Bfl-1 A1 inh: -8; Beta apoptosis: 7; Mdm2 MdmX PPI: -162; Jurkat NFkB conf: -105

Results for O=C1c2ccccc2C(=O)c2c(NCCCN(CCO)CCO)cccc21 ?
NTR1 ag: 0; Jurkat NFkB inh: 0; 697 NFkB inh: 0; Mdm2 MdmX PPI: -15

Results for Nc1c(C(=O)Nc2cccc(F)c2)nnn1-c1ccc2c(c1)OCCO2 ?
NTR1 ag: 1; Jurkat NFkB inh: -155; 697 NFkB inh: -362; Bfl-1 A1 inh: -9; Beta apoptosis: 5; Mdm2 MdmX PPI: -112; Jurkat NFkB conf: -144; 697 NFkB conf: -487

Results for COc1ccccc1/C=C/C(=O)Nc1ccc2c(c1)OCCO2 ?
NTR1 ag: 5; Jurkat NFkB inh: -29; 697 NFkB inh: -190; Bfl-1 A1 inh: -5; Beta apoptosis: 12; Mdm2 MdmX PPI: -84

What do the screens show for `Cc1cnc(NC(=O)COc2ccc3c(c2)CCC3)s1`?
NTR1 ag: 0; Jurkat NFkB inh: -152; 697 NFkB inh: -12; Bfl-1 A1 inh: 0; Beta apoptosis: -16; Mdm2 MdmX PPI: 26; Jurkat NFkB conf: -87

How did O=C(Nc1ccc2c(c1)OCO2)c1ccc(Cl)cc1Cl do in these assays?
NTR1 ag: 1; Jurkat NFkB inh: -157; 697 NFkB inh: -211; Bfl-1 A1 inh: 0; Beta apoptosis: 6; Mdm2 MdmX PPI: -110; Jurkat NFkB conf: -65

Results for CCC(C)[C@H](NC(=O)[C@H](Cc1ccccc1)n1c(=O)[nH]c2ccccc2c1=O)C(=O)N1CCC(C(=O)O)CC1 (some centres undefined) ?
NTR1 ag: 0; Jurkat NFkB inh: -3; 697 NFkB inh: -5; Bfl-1 A1 inh: 0; Beta apoptosis: -4; Mdm2 MdmX PPI: -9
